According to PubChem BioAssay (Tox21):
Records with an inconclusive call do not appear. Active and inactive are the calls of the source. Unless noted, the call rests on the fitted dose curve; in most records, active means well fitted curve in the direction sought with a large enough effect in the repeat runs; inconclusive means weak or mixed curves; inactive means no such curve, though single readings can be large; an effect the other way counts as inactive or inconclusive.

How the values were obtained:
[1] = qHTS assay to identify small molecule agonists of the vitamin D receptor (VDR) signaling pathway - cell viability counter screen (AID 743224); further: series mostly up to about 63 µM; on the % scale 0 is the no-effect control and ±100 the full control effect; nearly all actives have a fitted effect of over 50% in size
Outline: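 Cells: VDR-bla, 2,000/well, settled 4 h. Treatment: compounds in DMSO, 16 h, 37C/5% CO2. Readout: CellTiter-Glo luminescence after 30 min RT.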

[2] = qHTS assay to identify small molecule antagonists of the vitamin D receptor (VDR) signaling pathway - cell viability counter screen (AID 743225); further: on the % scale 0 is the no-effect control and ±100 the full control effect; nearly all actives have a fitted effect of over 50% in size
Outline: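 HEK293T VDR-bla; cpd + 1a,25-(OH)2D3 3 nM final, 16 h 37C/5% CO2; B/G FRET substrate 2 h RT; then CellTiter-Glo 30 min RT, luminescence.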

[3] = qHTS assay to identify small molecule agonists of the NFkB signaling pathway (AID 1159509; active means well fitted curve in the direction sought with a large enough effect in the signal ratio in the repeat runs, not every such curve was filed as active; the % refers to the signal ratio; further: series mostly up to about 61 µM; on the % scale 0 is the no-effect control and ±100 the full control effect)
Outline: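 Beta-lactamase reporter assay run in quantitative high-throughput format on an NF-kB-responsive ME-180 line, with 5 hr compound treatment and a FRET-based blue/green fluorescence readout.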

[4] = qHTS assay to identify small molecule agonists of the NFkB signaling pathway - cell viability counter screen (AID 1159515; calls by dose curve; further: series mostly up to about 61 µM; on the % scale 0 is the no-effect control and ±100 the full control effect; nearly all actives have a fitted effect of over 55% in size)
Outline: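 Cells are seeded (2,000 NFkB-bla ME-180 per well), rested overnight, and dosed with DMSO-dissolved compounds for 5 hr at 37 C. Viability is then read by CellTiter-Glo luminescence after 30 min at room temperature.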

[5] = qHTS assay to identify small molecule agonists of the endoplasmic reticulum stress response signaling pathway (AID 1159516; active means well fitted activation curve with a large enough effect in the signal ratio in the repeat runs, not every such curve was filed as active; the % refers to the signal ratio; further: on the % scale 0 is the no-effect control and ±100 the full control effect)
Outline: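 Cells are seeded at 1,500 per well and incubated overnight. Compounds in DMSO are added for 5 hr at 37 C, then beta-lactamase FRET substrate for 2 hr at room temperature, and fluorescence at 460 and 530 nm is measured.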

[6] = qHTS assay to identify small molecule antagonists of the retinoid-related orphan receptor gamma (ROR-gamma) signaling pathway - cell viability counter screen (AID 1159520); further: on the % scale 0 is the no-effect control and ±100 the full control effect; nearly all actives have a fitted effect of over 50% in size
Outline: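 Tet-on ROR gamma CHO cells (1,000/well) were plated 4 hr, given compounds in DMSO for 2 hr at 37 C, then induced with 1 uM final doxycycline for 16 hr. Viability was read as ATP by CellTiter-Glo luminescence after 30 min.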

[7] = molecular target: Nuclear receptor ROR-gamma (Homo sapiens) (UniProt P51449); assay: qHTS assay to identify small molecule antagonists of the retinoid-related orphan receptor gamma (ROR-gamma) signaling pathway (AID 1159521;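 further: CHO cells with doxycycline inducible ROR-gamma driving an RORE luciferase reporter; top concentration of the series differs between compounds; on the % scale 0 is the no-effect control and ±100 the full control effect; nearly all actives have a fitted effect of over 50% in size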)
Outline: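 Cells were plated, rested 4 h at 37 C, exposed to compounds for 2 h, then given 1 uM final doxycycline hyclate to induce RORγ expression. After 16 h, ONE-Glo luminescence from the ROR response element reporter was measured.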

[8] = qHTS assay to identify small molecule agonists of the AP-1 signaling pathway - cell viability counter screen (AID 1159525; calls by dose curve; further: nearly all actives have a fitted effect of over 55% in size)
Outline: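 Each titration point was normalised to DMSO and tetra n-octyl ammonium bromide controls. The read was Cell Titer Glo luminescence after 30 min at RT, following 5 h compound exposure of ME-180 AP-1-bla cells at 37 °C.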

[9] = qHTS assay to identify small molecule agonists of the AP-1 signaling pathway (AID 1159526; calls by dose curve; further: on the % scale 0 is the no-effect control and ±100 the full control effect)
[10] = molecular target: Retinoic acid receptor RXR-alpha (Homo sapiens) (UniProt P19793); assay: qHTS assay to identify small molecule agonists of the RXR signaling pathway (AID 1159527; calls by dose curve; further: on the % scale 0 is the no-effect control and ±100 the full control effect; nearly all actives have a fitted effect of over 35% in size)
Chain of Retinoic acid receptor RXR-alpha (Homo sapiens) (P19793 whole entry, looked up): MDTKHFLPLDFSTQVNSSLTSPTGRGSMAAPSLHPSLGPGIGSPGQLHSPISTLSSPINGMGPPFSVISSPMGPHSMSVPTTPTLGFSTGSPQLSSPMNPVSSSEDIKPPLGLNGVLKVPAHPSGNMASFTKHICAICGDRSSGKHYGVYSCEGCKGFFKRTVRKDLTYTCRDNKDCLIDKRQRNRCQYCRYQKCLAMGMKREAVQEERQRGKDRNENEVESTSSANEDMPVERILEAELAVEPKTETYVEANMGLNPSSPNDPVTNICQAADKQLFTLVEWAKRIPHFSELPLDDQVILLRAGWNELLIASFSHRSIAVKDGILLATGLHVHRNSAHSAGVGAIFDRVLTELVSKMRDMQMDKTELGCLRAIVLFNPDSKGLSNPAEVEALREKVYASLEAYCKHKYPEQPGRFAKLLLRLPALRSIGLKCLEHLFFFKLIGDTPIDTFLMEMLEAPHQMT
Outline: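 Cells plated at 2,000/well, rested 5 hr at 37 C, pin-dosed with DMSO compound solutions, incubated 16 hr, then loaded with B/G FRET substrate for 2 hr at RT before dual-emission fluorescence reading.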

[11] = qHTS assay to identify small molecule agonists of the RXR signaling pathway - cell viability counter screen (AID 1159529)
Outline: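 Steps: seed RXR-alpha-UAS-bla HEK 293T cells in assay medium containing 2% charcoal-stripped FBS; incubate 5 hr; add compounds in DMSO; incubate 16 hr at 37 C; after the bla read, add CellTiter-Glo and read luminescence at 30 min.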

[12] = qHTS assay to identify small molecule antagonists of the retinoid acid receptor (RAR) signaling pathway - cell viability counter screen (AID 1159551); further: nearly all actives have a fitted effect of over 35% in size; further: potency means the concentration at half of the fitted maximal effect; on activity change, negative = cytotoxicity: on the % scale 0 is the no-effect control and ±100 the full control effect
Outline: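 Cells (C3RL4) are plated, incubated overnight, dosed with compound in DMSO, then given retinol at 1 uM final. After 6 h at 37 C, CellTiter-Glo is added and luminescence read following 30 min at room temperature.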

[13] = qHTS assay to identify small molecule antagonists of the retinoic acid receptor (RAR) signaling pathway (AID 1159552)
Outline: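 Retinol at 1 uM final stimulated RARE-luciferase expression in C3RL4 cells exposed to test compounds for 6 hr at 37 C. Reduced luminescence, read 30 min after detection reagent, indicated pathway antagonism.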

[14] = qHTS assay to identify small molecule agonists of the retinoic acid receptor (RAR) signaling pathway (AID 1159553); further: potency means the concentration at half of the fitted maximal effect
Outline: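 Seed C3RL4 reporter cells at 1,000 per well and incubate overnight at 37 C. Add compounds in DMSO, incubate 6 hr. Add luciferase reagent, wait 30 min at room temperature, read luminescence.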

[15] = qHTS assay to identify small molecule agonists of the endoplasmic reticulum stress response signaling pathway - cell viability counter screen (AID 1159517; calls by dose curve)
Outline: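 Cytotoxicity of test compounds toward ESRE-bla HeLa cells was assessed after 5 hr exposure. The luminescent CellTiter-Glo signal was measured 30 min after reagent addition.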

CCCCCCCCSCCO
inactive: Potency [1] | Potency [2] | outcome [3] | outcome [4] | outcome [5] | Potency [6] | Potency [7] | outcome [8] | outcome [9] | Potency [10] | Potency [11] | Potency [12] | Potency [13] | Potency [14]

CO[C@H]1O[C@H](CO)[C@@H](O)[C@H](O)[C@H]1O
inactive: Potency [1] | Potency [2] | outcome [3] | outcome [4] | outcome [5] | Potency [6] | Potency [7] | outcome [8] | outcome [9] | Potency [10] | Potency [11] | Potency [12] | Potency [13] | Potency [14]

CC1=C(/C=C/C(C)=C\C=C\C(C)=C\C(=O)O)C(C)(C)CCC1
inactive: Potency [1] | outcome [3] | outcome [4] | outcome [5] | outcome [15] | outcome [9] | Potency [12] | Potency [13]
active: Potency [14] 0.0686 µM

CCCCCCCCCCCCCCCCBr
inactive: Potency [1] | Potency [2] | outcome [3] | outcome [4] | outcome [5] | activity, negative = cytotoxicity [6] 1.45% [at 19 µM] | activity change, negative = inhibition [7] 15.4% [at 19 µM] | viability change, negative = cytotoxic [8] 3.43% [at 15.8 µM] | activation [9] -6.6% [at 15.8 µM] | activation [10] 0.932% [at 15.8 µM] | activity change, negative = cytotoxicity [11] 2.29% [at 15.8 µM] | activity change, negative = cytotoxicity [12] 5.27% [at 19 µM] | activity, negative = inhibition [13] -1.48% [at 19 µM] | Potency [14]

O=C(OCCOCCO)c1ccccc1Nc1cccc(C(F)(F)F)c1
inactive: Potency [1] | Potency [2] | outcome [3] | outcome [4] | outcome [5] | outcome [15] | outcome [8] | outcome [9] | Potency [11] | Potency [12] | Potency [13] | Potency [14]

COc1ccccc1N=Nc1c(S(=O)(=O)O)cc2cc(S(=O)(=O)O)cc(NC(C)=O)c2c1O
active: Potency [12] 22.9 µM
inactive: Potency [1] | Potency [2] | outcome [3] | outcome [4] | outcome [5] | outcome [15] | outcome [8] | outcome [9] | Potency [10] | Potency [11] | Potency [13] | Potency [14]

CC1=CC(=O)CC(C)(C)C1(O)/C=C/C(C)=C\C(=O)O (stereo not given)
inactive: Potency [1] | Potency [2] | outcome [3] | outcome [4] | outcome [5] | Potency [6] | Potency [7] | outcome [8] | outcome [9] | Potency [10] | Potency [11] | Potency [12] | Potency [13] | Potency [14]

Cc1cc(O)c(C(C)C)cc1Cl
inactive: Potency [1] | Potency [2] | outcome [3] | outcome [4] | outcome [5] | Potency [6] | Potency [7] | outcome [8] | Potency [10] | Potency [12] | Potency [14]

C=CCCCCCCCCCCCCCCCC
inactive: activity change, negative = cytotoxicity [1] 7.44% [at 5.95 µM] | viability change, negative = cytotoxic [2] 8.8% [at 6.95 µM] | activation [3] 0.162% [at 6.95 µM] | activity, negative = cytotoxic [4] -0.437% [at 6.95 µM] | activation [5] 3.12% [at 6.95 µM] | activity, negative = cytotoxicity [6] 6.9% [at 8.39 µM] | activity change, negative = inhibition [7] 11.3% [at 8.39 µM] | viability change, negative = cytotoxic [8] 4.34% [at 6.97 µM] | activation [9] -4.53% [at 6.97 µM] | activation [10] 0.376% [at 6.98 µM] | activity change, negative = cytotoxicity [11] 6.72% [at 6.97 µM] | activity change, negative = cytotoxicity [12] 0.367% [at 8.39 µM] | activity, negative = inhibition [13] -14.9% [at 8.39 µM] | activation [14] -0.865% [at 8.36 µM]
